Measurements reported in PubChem BioAssay (Tox21).
Records with an inconclusive call do not appear. Calls of active or inactive are those of the source. Unless noted, the call rests on the fitted dose curve; in most records, active means well fitted curve in the direction sought with a large enough effect in the repeat runs; inconclusive means weak or mixed curves; inactive means no such curve, though single readings can be large; an effect the other way counts as inactive or inconclusive.

Legend:
[1] = qHTS RealTime-Glo MT Cell Viability Assay in HEK293 cells - 0 hour (AID 1224880); further: top concentration of the series differs between compounds; nearly all actives have a fitted effect of over 45% in size
In short: (§1)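 Luminescence readout at each listed time point; HEK293, 600 cells/well, RealTime-Glo MT reagent added with cells; compounds pinned (23 nL in DMSO) after 5 h at 37 C; continuous culture at 37 C.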

[2] = A CellTox Green Cytotoxicity Assay to monitor cytotoxicity in HEK293 cells - 32 hour (AID 1224881); further: nearly all actives have a fitted effect of over 40% in size
In short: (§2)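 Read-out: fluorescence of a cell-impermeant cyanine dye staining DNA of dead cells, proportional to cytotoxicity. HEK293, 600 cells/well with reagent, compound (23 nL DMSO) added after 5 h; reads at 0, 8, 16, 24, 32, 40 h.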

[3] = A CellTox Green Cytotoxicity Assay to monitor cytotoxicity in HepG2 cells - 0 hour (AID 1224882); further: nearly all actives have a fitted effect of over 35% in size
In short: (§3)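 HepG2, 600 cells/well premixed w/ CellTox Green; 5 h settle, 37 C/5% CO2; pintool cpd add (DMSO); 37 C, 40 h; fluorescence read at 0, 8, 16, 24, 32, 40 h.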

[4] = A CellTox Green Cytotoxicity Assay to monitor cytotoxicity in HepG2 cells - 32 hour (AID 1224883); further: nearly all actives have a fitted effect of over 50% in size
In short: as §3

[5] = A CellTox Green Cytotoxicity Assay to monitor cytotoxicity in HEK293 cells - 8 hour (AID 1224884); further: nearly all actives have a fitted effect of over 35% in size
In short: as §2

[6] = qHTS RealTime-Glo MT Cell Viability Assay in HepG2 cells - 16 hour (AID 1224885); further: nearly all actives have a fitted effect of over 50% in size
In short: (§4)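 HepG2 cells were seeded at 600 cells/well together with NanoLuc luciferase and a cell-permeant prosubstrate, preincubated 5 h at 37 C/5% CO2, then pin-dosed with compounds in DMSO. Nonlytic luminescence from viable cells was read at each time point.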

[7] = qHTS RealTime-Glo MT Cell Viability Assay in HEK293 cells - 24 hour (AID 1224886); further: nearly all actives have a fitted effect of over 50% in size; further: potency means the concentration at half of the fitted maximal effect
In short: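 HEK293 cells were seeded at 600 cells/well together with NanoLuc luciferase and cell-permeant prosubstrate, preincubated 5 h at 37 C/5% CO2, then given compound in DMSO by pintool. Luminescence from viable-cell prosubstrate reduction was read repeatedly over 40 h.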

[8] = qHTS RealTime-Glo MT Cell Viability Assay in HEK293 cells - 8 hour (AID 1224887); further: nearly all actives have a fitted effect of over 50% in size; further: potency means the concentration at half of the fitted maximal effect
In short: as §1

[9] = A CellTox Green Cytotoxicity Assay to monitor cytotoxicity in HEK293 cells - 16 hour (AID 1224888); further: nearly all actives have a fitted effect of over 35% in size
In short: as §2

[10] = qHTS RealTime-Glo MT Cell Viability Assay in HepG2 cells - 0 hour (AID 1224889); further: nearly all actives have a fitted effect of over 50% in size
In short: as §4

[11] = A CellTox Green Cytotoxicity Assay to monitor cytotoxicity in HepG2 cells - 8 hour (AID 1224890); further: nearly all actives have a fitted effect of over 45% in size
In short: as §3

[12] = qHTS assay to identify small molecule antagonists of the estrogen receptor alpha (ER-alpha) signaling pathway using the BG1 cell line in the presence of 0.1 nM 17-beta-estradiol - cell viability counter screen (AID 1259241); further: nearly all actives have a fitted effect of over 40% in size
In short: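 Viability in VM7Luc4E2 cells after 22 hr compound exposure under 0.1 nM 17beta-estradiol stimulation, by CellTiter-Fluor.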

[13] = qHTS assay to identify small molecule antagonists of the androgen receptor (AR) signaling pathway using the MDA cell line in the presence of 0.5 nM R1881 - cell viability counter screen (AID 1259242); further: nearly all actives have a fitted effect of over 45% in size
In short: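 Live-cell protease fluorescence, CellTiter-Fluor, 30 min at 37C. Cells: MDA-kb2, 3,000/well, preincubated 5 hr. Compounds plus 0.5 nM R1881 final, 16 hr, 37C, 0% CO2.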

[14] = qHTS assay to identify small molecule phospholipidosis (PLD) inducers (AID 1259344; active means well fitted curve in the direction sought with a large enough effect; an effect the other way counts as inactive or inconclusive)
In short: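 Accumulated phospholipid, stained red by LipidTOX during 24 h compound treatment of HepG2 cells at 37 C, is quantified from images as pit number and intensity, normalised per cell using Hoechst-stained nuclei.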

[15] = qHTS assay to identify small molecule HDAC inhibitors (AID 1259364);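 further: wild-type HCT-116 cells with endogenous class I/II HDAC activity; top concentration of the series differs between compounds; nearly all actives have a fitted effect of over 45% in size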
In short: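 HCT-116 (wild type), 1,500 cells/well, overnight; compound 2 hr 37C 5% CO2; HDAC-Glo I/II reagent 30 min RT; luminescence readout.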

[16] = qHTS assay to identify small molecule HDAC inhibitors - cell viability counter screen (AID 1259365)
In short: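 Cytotoxicity was gauged in wild-type HCT-116 cells after a brief 2hr treatment with DMSO-dissolved compounds at 37C and 5% CO2, using CellTiter-Glo luminescence developed for 30min at room temperature.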

[17] = qHTS assay to identify small molecule agonists of the sonic hedgehog signaling (Shh) pathway - cell viability counter screen (AID 1259366); further: nearly all actives have a fitted effect of over 50% in size
In short: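 Stable Gli1-Luc NIH/3T3 clone, 2,000 cells/well. Compound exposure 24hr at 37C. Read-out: CellTiter-Fluor fluorescence.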

[18] = qHTS assay to identify small molecule antagonists of the sonic hedgehog signaling (Shh) pathway - cell viability counter screen (AID 1259367); further: nearly all actives have a fitted effect of over 55% in size
In short: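 CellTiter-Fluor signal in conditioned medium-stimulated 3T3 Gli1-Luc cells, 23 hr compound exposure, 37C.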

[19] = biological target: Estrogen receptor (Homo sapiens) (UniProt P03372); assay: qHTS assay to identify small molecule antagonists of the estrogen receptor alpha (ER-alpha) signaling pathway using the BG1 cell line in the presence of 0.1 nM 17-beta-estradiol (AID 1259244); further: nearly all actives have a fitted effect of over 50% in size
Estrogen receptor (Homo sapiens), sequence (P03372 whole entry, looked up): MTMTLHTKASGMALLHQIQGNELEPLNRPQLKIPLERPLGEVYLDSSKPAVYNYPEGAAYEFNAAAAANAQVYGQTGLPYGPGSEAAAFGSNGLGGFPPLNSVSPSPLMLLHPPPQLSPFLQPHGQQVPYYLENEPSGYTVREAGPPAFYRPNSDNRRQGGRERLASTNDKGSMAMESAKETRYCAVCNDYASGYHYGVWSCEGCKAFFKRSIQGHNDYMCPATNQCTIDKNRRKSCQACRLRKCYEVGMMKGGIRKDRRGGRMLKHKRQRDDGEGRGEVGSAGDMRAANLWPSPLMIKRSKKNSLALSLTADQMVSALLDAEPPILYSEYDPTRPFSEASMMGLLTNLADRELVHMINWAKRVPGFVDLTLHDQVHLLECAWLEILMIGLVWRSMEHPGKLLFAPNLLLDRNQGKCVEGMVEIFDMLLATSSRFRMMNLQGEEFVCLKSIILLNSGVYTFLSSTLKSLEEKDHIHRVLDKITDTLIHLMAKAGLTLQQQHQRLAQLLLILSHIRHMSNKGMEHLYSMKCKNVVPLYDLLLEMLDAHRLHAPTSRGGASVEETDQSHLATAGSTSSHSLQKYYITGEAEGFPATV
In short: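 Luminescence after ONE-Glo (30 min, room temperature) measured ERE-luciferase activity in VM7Luc4E2 cells treated 22 h with compound and 0.1 nM final 17beta-estradiol as stimulator.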

[20] = biological target: Androgen receptor (Homo sapiens) (UniProt P10275); assay: qHTS assay to identify small molecule antagonists of the androgen receptor (AR) signaling pathway using the MDA cell line in the presence of 0.5 nM R1881 (AID 1259243); further: nearly all actives have a fitted effect of over 50% in size
Androgen receptor (Homo sapiens), sequence (P10275 whole entry, looked up): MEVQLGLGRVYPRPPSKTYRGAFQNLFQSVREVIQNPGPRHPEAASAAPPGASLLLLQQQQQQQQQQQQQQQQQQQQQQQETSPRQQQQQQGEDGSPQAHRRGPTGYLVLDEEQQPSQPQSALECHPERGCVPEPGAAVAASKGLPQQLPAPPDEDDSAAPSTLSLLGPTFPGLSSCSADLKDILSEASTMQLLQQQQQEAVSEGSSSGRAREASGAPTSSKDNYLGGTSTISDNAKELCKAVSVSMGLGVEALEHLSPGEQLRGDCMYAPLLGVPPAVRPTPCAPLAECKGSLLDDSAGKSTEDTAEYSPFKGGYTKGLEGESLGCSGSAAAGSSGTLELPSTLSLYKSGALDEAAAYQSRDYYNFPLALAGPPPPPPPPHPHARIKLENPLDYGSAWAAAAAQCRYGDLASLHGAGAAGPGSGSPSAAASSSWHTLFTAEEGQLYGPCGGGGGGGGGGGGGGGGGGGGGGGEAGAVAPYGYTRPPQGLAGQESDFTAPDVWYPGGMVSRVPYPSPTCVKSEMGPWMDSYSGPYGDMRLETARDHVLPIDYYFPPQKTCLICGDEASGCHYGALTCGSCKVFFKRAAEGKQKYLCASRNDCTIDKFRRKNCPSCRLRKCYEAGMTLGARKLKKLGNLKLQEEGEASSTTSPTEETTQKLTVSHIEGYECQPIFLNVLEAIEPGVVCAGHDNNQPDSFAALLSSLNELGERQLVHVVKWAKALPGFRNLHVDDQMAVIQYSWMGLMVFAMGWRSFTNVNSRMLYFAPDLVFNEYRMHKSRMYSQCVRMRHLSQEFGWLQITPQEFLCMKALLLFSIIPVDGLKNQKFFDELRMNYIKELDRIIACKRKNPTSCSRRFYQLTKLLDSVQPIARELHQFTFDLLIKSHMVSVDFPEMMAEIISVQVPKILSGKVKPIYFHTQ
In short: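 MDA-kb2, MMTV-luc (AR/GR elements); 3,000 cells/well; cpd + 0.5 nM R1881 final; 16 hr 37C, 0% CO2; ONE-Glo 30 min RT; luminescence.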

Measured: Potency

CC1(C)[C@@H](OC(=O)CCC(=O)O)CC[C@]2(C)[C@H]3C(=O)C=C4[C@@H]5C[C@@](C)(C(=O)O)CC[C@]5(C)CC[C@@]4(C)[C@]3(C)CC[C@@H]12
not listed: [19] | [20]
inactive: all other assays above

CNC(=O)c1cnn(-c2nc(N)c3ncn([C@@H]4O[C@H](CO)[C@@H](O)[C@H]4O)c3n2)c1
not listed: [14] | [16] | [17] | [20]
inactive: all other assays above

CCn1cc(C(=O)O)c(=O)c2cc(F)c(N3CCNCC3)cc21
not listed: [16] | [20]
inactive: all other assays above

C=C1c2cccc(O)c2C(O)=C2C(=O)[C@]3(O)C(O)=C(C(N)=O)C(=O)[C@@H](N(C)C)[C@@H]3[C@@H](O)[C@H]12
not listed: [19] | [20]
inactive: all other assays above

Clc1cc(Cl)nc(Cl)n1
not listed: [14] | [19] | [20]
inactive: all other assays above

Oc1cccc(Nc2ccccc2)c1
active: [7] 14.4 µM | [8] 11.4 µM
not listed: [14] | [17] | [20]
inactive: all other assays above

Cc1ccc(CO)cc1
not listed: [14] | [20]
inactive: all other assays above

C/C=C/C=C/C=O
not listed: [14] | [17]
inactive: all other assays above

CCCCC(CC)CN (stereo unspecified)
not listed: [14] | [17] | [19]
inactive: all other assays above

Cc1cscn1
not listed: [14]
inactive: all other assays above

CCCCCCCC/C=C\CCCCCCCCCCCC(=O)O
not listed: [14] | [16]
inactive: all other assays above

NNC(=O)CP(=O)(c1ccccc1)c1ccccc1
not listed: [19] | [20]
inactive: all other assays above

CCCCCCCCCCC(=O)O
not listed: [14] | [16] | [20]
inactive: all other assays above

Nc1cccc2c1CN(C1CCC(=O)NC1=O)C2=O (stereo unspecified)
not listed: [16] | [20]
inactive: all other assays above

C=C1C[C@@]23CC[C@H]4[C@@](C)(CCC[C@@]4(C)C(=O)O[C@@H]4O[C@H](CO)[C@@H](O)[C@H](O)[C@H]4O)[C@@H]2CC[C@]1(O[C@@H]1O[C@H](CO)[C@@H](O)[C@H](O[C@@H]2O[C@H](CO)[C@@H](O)[C@H](O)[C@H]2O)[C@H]1O[C@@H]1O[C@H](CO)[C@@H](O)[C@H](O)[C@H]1O)C3
not listed: [14] | [19]
inactive: all other assays above

CN1CC(=O)N2[C@H](c3ccc4c(c3)OCO4)c3[nH]c4ccccc4c3C[C@@H]2C1=O
not listed: [20]
inactive: all other assays above

O=c1[nH]c2ccc(Cl)cc2o1
not listed: [14] | [16] | [20]
inactive: all other assays above

O=C1NC(=O)c2cc([N+](=O)[O-])ccc21
not listed: [14]
inactive: all other assays above

CC[N+](CC)(CCNC(=O)C(=O)NCC[N+](CC)(CC)Cc1ccccc1Cl)Cc1ccccc1Cl
not listed: [17] | [20]
inactive: all other assays above

O=C(OC(=O)c1ccccc1)c1ccccc1
not listed: [14] | [19]
inactive: all other assays above

CCCC(=O)C(=O)O
not listed: [14] | [20]
inactive: all other assays above

CCC(C)(C)OC
not listed: [14] | [20]
inactive: all other assays above

O=C(/C=C/c1ccc(O)c(O)c1)O[C@@H]1C[C@@](OC(=O)/C=C/c2ccc(O)c(O)c2)(C(=O)O)C[C@@H](O)[C@@H]1O
not listed: [20]
inactive: all other assays above

CN(C)CCN1C(=O)c2ccccc2N(C)c2ccccc21
not listed: [20]
inactive: all other assays above

N#CCc1ccc(Cl)cc1Cl
not listed: [14] | [20]
inactive: all other assays above

Cc1ccco1
not listed: [14] | [20]
inactive: all other assays above

C1C[C@@H]2[C@H]3CC[C@H](C3)[C@@H]2C1
not listed: [14] | [20]
inactive: all other assays above

N#CCCN(CCO)CCO
not listed: [14] | [20]
inactive: all other assays above

C=C/C(C)=C/C/C=C(\C)CCC=C(C)C
not listed: [14] | [19] | [20]
inactive: all other assays above

CCC(C)COC(C)=O (stereo unspecified)
not listed: [14] | [19] | [20]
inactive: all other assays above
